For 38 molecules, outcome and AC50 results are on record in PubChem BioAssay (EPA / NIEHS).

The structures appear in SMILES notation. Calls of active or inactive are those of the source. The calls were made as follows: active = hit-call score of the fitted dose curve at least 0.9, where 1 is the maximum; inactive = score below 0.9.

The experiment is described as follows: BSK_BT_PBMCCytotoxicity: PBMC Cytotoxicity Assessment in the BioMAP Diversity Plus: BT Assay (AID 2284225). The note with it: primary human B cells with PBMC. The procedure:
BSK_BT is a cell-based, multiplexed-readout assay that uses B cell and peripheral blood mononuclear cells, a human vascular primary cell co-culture, with measurements taken at 24 hours after chemical dosing in a microplate: 96-well plate.BSK_BT_PBMCCytotoxicity is an assay component measured in the BSK_BT assay. It measures dehydrogenase activity, a form of viability reporter, as detected with fluorescence intensity signals by Alamar Blue Reduction technology.Data from the assay component BSK_BT_PBMCCytotoxicity was analyzed at the endpoint, BSK_BT_PBMCCytotoxicity, in the positive analysis fitting direction relative to DMSO as the negative control and baseline of activity. Using a type of viability reporter, gain or loss-of-signal activity can be used to understand cellular changes in viability. To generalize the intended target to other relatable targets, this assay endpoint is annotated to the 'cell cycle' intended target family, where the subfamily is 'cytotoxicity'.
The levels of cell surface (or secreted, indicated by the prefix "s") biomarker endpoints were measured by ELISA. Overt cytotoxicity to cells in confluent adherent cultures (all systems other than the BT system) was assessed by measuring total protein levels using sulforhodamine B (SRB) staining in parallel cultures at the time of biomarker measurements, indicated as SRB endpoints. For proliferation assays for adherent cell types, individual cell types are cultured at sub-confluence and relative cell numbers quantified by SRB staining at time points optimized for each system (48 h: 3C and CASM3C systems; 72 h: BT and HDF3CGF systems; 96 h: SAg system). SRB was performed by staining cells with 0.1% SRB after fixation with 10% TCA and reading wells at 560 nm.Viability and proliferation of PBMC (T cells) was quantified by Alamar Blue reduction for the SAg and BT systems. For PBMC viability (referred to as PBMC Cytotoxicity within the assay endpoint names), cells were plated (75,000/well in a 96-well plate) and then chemical samples added for 1 h before addition of activators, SEB and TSST-1 (20 ng/mL final concentration each). Cells were incubated for 90 h. Then, Alamar Blue (20 uL/well) (Invitrogen, Cat DAL1100) was added for 6 h, and the plates were read with a fluorescence microplate reader at 546/580 nm (excitation/emission). For PBMC proliferation, cells were plated and activated as above but incubated for only 16 h prior to addition of Alamar Blue. Plates were read after 6 h.
Consider `O=C1OC2(c3ccccc31)c1ccc(O)c(Br)c1Oc1c2ccc(O)c1Br`, for which the outcome was inactive. Consider `CC(C=O)Cc1ccc(C(C)(C)C)cc1` (stereo not drawn), for which the result was inactive. For the molecule `CCCCCCCCCCCCCCCC(=O)OC/C=C(C)/C=C/C=C(C)/C=C/C1=C(C)CCCC1(C)C`, the outcome was inactive. As for `CN(C)C(=S)SC(=S)N(C)C`, the AC50 (as a rule, the midpoint of the concentration-response curve, whichever way the signal moves) was 0.396 µM (active). Turning to `CCN(CC)C(=O)N(CC)CC`, the result was inactive. Turning to `CCCCOC(=O)CCCCCCCC(=O)OCCCC`, the result was inactive.

With `c1ccc(CCc2ccccc2)cc1`, the result was inactive.

Take `CC1(C)C2=CCCC(C)(C)[C@]23CC[C@H]1C3`: the outcome was inactive. On the same count and under the same terms, the result for `CC=Cc1ccc(OCC)c(O)c1` reads “inactive”; that for `CC(=O)c1c(C)c([N+](=O)[O-])c(C(C)(C)C)c([N+](=O)[O-])c1C`, “inactive”. Still for that read-out and setting: under `CC(C)(N=C=O)c1cccc(C(C)(C)N=C=O)c1` stands “inactive”; under `c1ccc(Oc2ccccc2)cc1`, “inactive”. `CC(=O)Nc1ccc(C(=O)CCl)cc1`: the AC50 was 5.36 µM (active). For the molecule `C[C@@H]1CCN(C(=O)[C@H](CCCN=C(N)N)NS(=O)(=O)c2cccc3c2NC[C@H](C)C3)[C@@H](C(=O)O)C1`, the result was inactive. Regarding `C=C(C)C(=O)OCCOCCOCCOC(=O)C(=C)C`, the outcome was inactive. Take `O=C1OC[C@H](Cc2cccc(O)c2)[C@H]1Cc1cccc(O)c1`: the result was inactive. For the molecule `CC(=O)C1(C)CC2=C(CCCC2(C)C)CC1C` (stereo not drawn), the AC50 was 31.9 µM (active). For the molecule `Oc1c(Cl)cc(Cl)c(Cl)c1Cc1c(O)c(Cl)cc(Cl)c1Cl`, the AC50 was 20 µM (active). `CN(C)C(=O)Nc1ccc(Oc2ccc(Cl)cc2)cc1`: the outcome was inactive. In the case of `IC(I)I`, the result was inactive. `CCCCN(CCCC)C(=O)N(CCCC)CCCC`: the AC50 was 32.8 µM (active). `COc1ccc(CCN2CCC(Nc3nc4ccccc4n3Cc3ccc(F)cc3)CC2)cc1`: the AC50 was 7.27 µM (active). Regarding `C=C(C)[C@H]1CC=C(C)C(=O)C1`, the outcome was inactive. The same measure, in the same setting: the result for `CCCCCC(C=O)=Cc1ccccc1` reads “inactive”. Take `C=C(C)C(=O)OCC(CC)(COC(=O)C(=C)C)COC(=O)C(=C)C`: the outcome was inactive. For `O=C1c2ccccc2C(=O)c2c(O)ccc(O)c21`, the AC50 is 11 µM (active). As to `COc1cc(Cl)c(OC)cc1N`, the result was inactive. With `CC(C)(C)CC(C)(C)c1ccc(OCCOCC[N+](C)(C)Cc2ccccc2)cc1`, the AC50 is 8.02 µM (active).

As for `c1ccc2cc(Nc3ccc(Nc4ccc5ccccc5c4)cc3)ccc2c1`, the result was inactive. Take `CS(=O)(=O)c1ccc(C2=C(c3ccccc3)C(=O)OC2)cc1`: the outcome was inactive. Consider `C1=CC2C3C=CC(C3)C2C1` (stereo not drawn), for which the outcome was inactive. The same measure, in the same setting: the result for `C=C(C)C(=O)OCCOCCOCCOCCOC(=O)C(=C)C` reads “inactive”.

Turning to `CCC(C)c1cc([N+](=O)[O-])cc([N+](=O)[O-])c1OC(=O)OC(C)C` (stereo not drawn), the AC50 was 20 µM (active).

`CSCCC=O`: the result was inactive. Same read-out and setting: under `Cc1cc(CCC(=O)OCCOCCOCCOC(=O)CCc2cc(C)c(O)c(C(C)(C)C)c2)cc(C(C)(C)C)c1O` stands “inactive”. `Clc1cc(Cl)c(-c2c(Cl)c(Cl)cc(Cl)c2Cl)cc1Cl`: the result was inactive. The same measure, in the same setting: under `COc1ccc(OC)c(N=Nc2c(O)ccc3ccccc23)c1` stands “inactive”; under `CN(c1nccc(=O)[nH]1)C1CCN(c2nc3ccccc3n2Cc2ccc(F)cc2)CC1`, “inactive”.
